This is part of a sample that, as a whole, favours compounds with a hit. Of some 83,000 tested, about 20% had one in any assay.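 Single-concentration screen, 48 h exposure, 96-well plates. Endpoint: percent growth. Below 10 = active.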 Calls of active or inactive are those of the source.
Experiments:
Assay in all cases: NCI-60 one-dose screen, 48 h (100 = growth as untreated, 0 = no growth, -100 = all killed)
Conditions in all cases: 10 µM unless noted
[1] = tested on: DU-145 prostate
[2] = tested on: K-562 leukemia
[3] = tested on: MALME-3M melanoma
[4] = tested on: MDA-MB-231 breast
[5] = tested on: RXF 393 renal
[6] = tested on: SF-268 CNS
[7] = tested on: SF-295 CNS
[8] = tested on: SF-539 CNS
[9] = tested on: UACC-257 melanoma
[10] = tested on: M14 melanoma

Measured: growth

Cc1ccc(S(=O)(=O)NCCNc2nccc(-c3c(-c4cccc(N)c4)nc4sccn34)n2)cc1
inactive: [1] 96.9% | [2] 67.1% | [3] 106% | [4] 85.9% | [5] 102% | [6] 86.7% | [7] 95.6% | [8] 101% | [9] 91.1% | [10] 107%

C[n+]1c(/C=C/c2c(O)ccc3ccccc23)ccc2ccccc21
inactive: [1] 49.1% | [3] 40.4% | [4] 24.8% | [5] 37.9% | [6] 61.2% | [7] 40.6% | [9] 46.1% | [10] 34.3%
active: [2] 6.81% | [8] -14.9%

Fc1ccc(Nc2ncnc3ccc(-c4cnc5[nH]ccc5c4)cc23)cc1Cl
active: [2] 4.25% | [3] 2.95% | [4] -16.9% | [5] -27.3% | [7] -32.2% | [8] -73.2%
inactive: [1] 40.4% | [6] 32.8% | [9] 39.2% | [10] 42.7%

COc1cc2c(=O)n(C3CCCCCC3)c3c4cc[nH]c4ncc3c2cc1OC
inactive: [1] 78% | [2] 16% | [3] 113% | [4] 75.5% | [5] 37.7% | [6] 65.6% | [7] 69.7% | [8] 17.1% | [9] 109% | [10] 92.6%

CC(C)(C)n1cc(-c2ccnc(NCCCNS(=O)(=O)c3ccc(C(F)(F)F)cc3)c2)c(-c2cccc(O)c2)n1
active: [2] 3% | [3] -18% | [4] 1.39% | [5] -3.46% | [7] 1.72% | [10] 1.32%
inactive: [1] 46.3% | [6] 36.3% | [8] 19.8% | [9] 17.2%

COc1ccc(-c2nc3sccn3c2/C=C/C(=O)c2cc(F)cc(F)c2)cc1
inactive: [1] 86.2% | [2] 19.1% | [3] 102% | [4] 62.6% | [5] 54.4% | [6] 81.8% | [7] 116% | [8] 92.8% | [9] 101% | [10] 89.2%

CCOC(=O)CC(=O)OC
inactive: [1] 118% | [2] 103% | [3] 114% | [4] 121% | [5] 114% | [6] 111% | [7] 110% | [8] 95.7% | [9] 96.9% | [10] 96.1%

C=C(C)[C@@H]1C[C@H](O)Cc2cc(F)ccc2N1
inactive: [1] 107% | [2] 42.2% | [3] 109% | [4] 108% | [5] 100% | [6] 113% | [7] 116% | [8] 86.3% | [9] 93.3% | [10] 88.6%

COc1cc(C2C3=C(COC3=O)Nc3cc4c(cc32)OCO4)cc2c1OCO2 (stereo not given)
inactive: [3] 53.8% | [4] 11.1% | [5] 18.5% | [6] 20.1% | [9] 65.1%
active: [1] -19.5% | [2] 7.92% | [7] 5.02% | [8] -0.0643% | [10] 5.48%

CCCCCCCCCCCCCCCCCCNC(=O)[C@H]1CSC(c2ccc(OC)cc2O)N1 (stereo not given in full)
inactive: [1] 22.5% | [2] 25.7% | [3] 96.6% | [4] 38.1% | [5] 32.5% | [6] 50.6% | [7] 93% | [8] 66% | [9] 88.3% | [10] 65.3%

O=c1ccn(C2CC(O)C(O)C(CO)O2)c(=O)[nH]1 (stereo not given)
inactive: [1] 121% | [2] 109% | [3] 112% | [4] 116% | [5] 245% | [6] 122% | [7] 112% | [8] 107% | [9] 112% | [10] 105%

COc1ccc(/C=C2\Oc3cc(OCCCN4CCCC4)ccc3C2=O)c(OC)c1
active: [2] -30.4%
inactive: [1] 71.2% | [3] 106% | [4] 78.8% | [5] 77.3% | [6] 87.3% | [7] 99.8% | [8] 51.6% | [9] 103% | [10] 67.7%

Fc1ccc(-c2nc(-c3nc4ncccc4[nH]3)cc3c2[nH]c2ccccc23)cc1F
inactive: [1] 49% | [2] 78.5% | [3] 78.5% | [4] 53.9% | [5] 73.1% | [6] 71.1% | [7] 86.9% | [8] 79.6% | [9] 92.2% | [10] 78.8%
